Inconclusive results are not listed. The source made the active and inactive calls. Calls follow the shape of the dose curve; as a rule, active = well fitted inhibition curve with a large enough effect; inconclusive = small, poorly fitted or top-dose-only effect; inactive = no such curve, though single readings can be large or run the other way.

Chain of Luciferin 4-monooxygenase (Photinus pyralis) (P08659 whole entry, looked up): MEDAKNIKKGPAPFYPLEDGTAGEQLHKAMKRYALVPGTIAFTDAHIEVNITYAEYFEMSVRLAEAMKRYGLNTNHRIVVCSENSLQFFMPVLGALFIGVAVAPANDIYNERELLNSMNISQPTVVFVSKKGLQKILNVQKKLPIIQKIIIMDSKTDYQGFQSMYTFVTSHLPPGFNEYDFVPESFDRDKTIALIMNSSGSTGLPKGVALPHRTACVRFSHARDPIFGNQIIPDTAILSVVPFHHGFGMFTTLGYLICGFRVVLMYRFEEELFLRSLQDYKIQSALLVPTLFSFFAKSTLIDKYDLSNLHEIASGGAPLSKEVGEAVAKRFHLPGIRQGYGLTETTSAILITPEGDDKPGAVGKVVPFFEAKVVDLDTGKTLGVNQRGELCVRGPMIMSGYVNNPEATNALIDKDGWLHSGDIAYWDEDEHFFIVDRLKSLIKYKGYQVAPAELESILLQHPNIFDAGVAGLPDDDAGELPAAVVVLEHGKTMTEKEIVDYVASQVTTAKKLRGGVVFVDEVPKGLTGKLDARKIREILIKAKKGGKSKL

The target in this test is Luciferin 4-monooxygenase (Photinus pyralis) (UniProt P08659). As to the kind of experiment: FLuc inhibitory activity for the follow-up compounds in a biochemical assay with an in-house formulation of detection reagent. The settings on record: purified FLuc, luminescence; series mostly up to 25.6 µM; activity change, negative = inhibition: at the top concentration. From the text:
NCGC Assay Overview: Firefly (Photinus pyralis) luciferase is one of the most commonly used transcriptional reporters. It is considered one of the more dynamically responsive reporters - that is, responsive to changes in reporter transcription - as it requires no post-translational modifications and is enzymatically active directly after protein synthesis (Wood, 1998). With no endogenous expression in mammalian cells and without the requirement of external excitation, it offers very little background signal, thus generally providing excellent signal to background for most assays. Previous profiling work to determine the prevalence of compounds that affect FLuc enzymatic activity (PubChem AID 411) identified that ~3% of the MLSMR library (then at ~72K) inhibited FLuc (Auld et al., 2008). […] Of the compounds identified in this profile that inhibited FLuc, 151 compounds were selected for further analysis, in an effort to better understand their mode of inhibiting FLuc. The assay described here was to determine the activity of the compounds in a FLuc assay that used an in-house formulation of detection reagent.
NCGC Assay Protocol Summary: Reagents: 300mM Tris-HCl, 300mM Trizma base, 300mM MgCl, 1% Triton-X100, 5mM DTT, 500uM Coenzyme A trilithium salt (Sigma #C3019),450uM ATP (Sigma #A7699), 1mM D-luciferin sodium salt monohydrate (Biosynth #L8240); 10nM P. pyralis luciferase (Sigma #L9506) Control compounds used were two known firefly luciferase inhibitors (3-(5-(3-chlorophenyl)-1,2,4-oxadiazol-3-yl)benzoic acid and 5-(2-fluorophenyl)-3-phenyl-1,2,4-oxadiazole), and DMSO. Assay Summary: Six microliters of buffer containing firefly luciferase (final concentrations: 50mM Tris acetate, 10nM P. pyralis luciferase) are dispensed into each well of a Greiner white, solid-bottom 1536-well format plate using a flying reagent dispenser (FRD). These assay plates were then treated with 23nL of compound or DMSO using a Kalypsys pin tool, which allows for delivery of a 12-point intraplate titration of each compound to the assay plate (quantitative HTS), with final compound concentrations ranging from approximately ~25uM to 0.1nM. Three microliters of 3X in-house detection reagent was then delivered by FRD to each well (final concentrations in assay: 300mM Tris-HCl, 300mM Trizma base, 300mM MgCl, 1% Triton-X100, 5mM DTT, 500uM Coenzyme A trilithium salt, 450uM ATP, 1mM D-luciferin sodium salt monohydrate). Luciferase activity was then measured using a ViewLux CCD imager (PerkinElmer), with an average exposure time of 2-30 seconds (2X binning, medium/high gain).
As to `Cc1c(NC(=O)c2cccs2)cccc1-c1nc2ccccc2s1`, the “activity change, negative = inhibition” value is -9.6% (inactive).
As for `Nc1ccc2nc(-c3ccc(O)cc3)sc2c1`, the Potency was 6.19 µM (active).
Still for that read-out and setting: the same measure for `COc1cccc(-c2nc3ccccc3s2)c1`: 7.79 µM (active).
As to `O=C(O)c1cccc(NC(=O)c2cccc(NC(=O)C3CCCO3)c2)c1` (stereo not given), the “activity change, negative = inhibition” value is -14.9% (inactive).
Turning to `COc1cc(OC)cc(C(=O)Nc2ccc(-c3nc4ccccc4s3)c(C)c2)c1`, the “activity change, negative = inhibition” value is -18.6% (inactive).
`COc1cc(OC)cc(C(=O)Nc2ccccc2-c2nc3ccccc3s2)c1`: the “activity change, negative = inhibition” value was -6.18% (inactive).
Consider `COc1ccc2nc(NC(=O)Cc3cccs3)sc2c1`, for which the “activity change, negative = inhibition” value is -18.1% (inactive).
For `CN=c1scc(-c2ccccc2F)n1/N=C/c1ccc[nH]1`, the Potency was 0.123 µM (active).
`O=C(Nc1ccccc1C(=O)O)c1ccc(NC(=O)C2CC2)cc1`: the Potency was 7.79 µM (active).
On to `CCOc1ccc2nc(NC(=O)c3ccoc3C)sc2c1`, for which the Potency was 4.91 µM (active).
With `O=C(Nc1ccccc1C(=O)O)c1cccc(C(=O)Nc2ccccc2C(=O)O)c1`, the “activity change, negative = inhibition” value is -16.8% (inactive).
In the case of `O=C(Nc1ccccc1C(=O)O)c1cccc(S(=O)(=O)N2CCCC2)c1`, the “activity change, negative = inhibition” value was -18.7% (inactive).
Turning to `CN(C)S(=O)(=O)c1ccc(C(=O)Nc2ccccc2C(=O)O)cc1`, the “activity change, negative = inhibition” value was -6.75% (inactive).
`O=C(O)c1ccc(NC(=O)c2ccccc2NC(=O)c2ccccc2Br)cc1`: the “activity change, negative = inhibition” value is -14% (inactive).
Same read-out and setting: the same measure for `O=C(O)c1cccc(NC(=O)c2cccc(S(=O)(=O)N3CCc4ccccc4C3)c2)c1`: -8.2% (inactive).
Still for that read-out and setting: with `Cc1ccc(C(=O)Nc2ccc(C(=O)O)cc2)cc1S(=O)(=O)Nc1ccccc1` the figure was -13.9% (inactive).
In the case of `Cc1c(C)c2ccc(OCC(=O)Nc3ccccn3)c(C)c2oc1=O`, the Potency is 0.0874 µM (active).
For `COc1ccc2nc(NC(=O)c3nc(S(=O)(=O)Cc4ccc(C)cc4)ncc3Cl)sc2c1`, the “activity change, negative = inhibition” value is -19.5% (inactive).
On to `COc1ccc(C(=O)Nc2ccccc2C(=O)N/N=C/c2ccc(O)c(OC)c2)cc1`, for which the Potency is 0.011 µM (active).
On to `CCOc1ccc(C(=O)Nc2ccccc2C(=O)O)cc1`, for which the Potency is 6.94 µM (active).
On to `COc1ccc2nc(NC(=O)c3cccs3)sc2c1`, for which the “activity change, negative = inhibition” value was -2.15% (inactive).
On the same count and under the same terms, with `COc1ccc(-c2cccc(C(=O)Nc3cccc(C(=O)O)c3)c2)cc1` the figure was -0.002% (inactive).
With `Cc1ccc2nc(-c3ccc(NC(=O)CN4CCN(C(=O)c5ccco5)CC4)cc3)sc2c1`, the Potency is 2.46 µM (active).
On the same count and under the same terms, with `Nc1ccc(-c2nc3ccc(N)cc3s2)cc1` the figure was 4.91 µM (active); with `COc1ccc2nc(NC(=O)c3cnccn3)sc2c1`, 4.38 µM (active).
`COc1cc(C(=O)Nc2cc(C)c(O)c(-c3nc4ccccc4s3)c2)cc(OC)c1OC`: the “activity change, negative = inhibition” value is -8.7% (inactive).
On the same count and under the same terms, the same measure for `COc1ccc2nc(NC(=O)c3ccc(NS(=O)(=O)c4cccs4)cc3)sc2c1`: 45.8% (inactive).
On to `COc1ccc2nc(NC(=O)CCc3nc(-c4ccccc4F)no3)sc2c1`, for which the Potency is 6.94 µM (active).
In the case of `COc1ccc(C(=O)Nc2nc3ccc(OC)cc3s2)cc1`, the “activity change, negative = inhibition” value is -5.76% (inactive).
Still for that read-out and setting: the same measure for `O=C(Nc1ccccc1C(=O)O)c1ccccc1`: -24% (inactive).
For `O=C(O)c1ccc(NC(=O)c2ccccc2NC(=O)c2ccccc2Cl)cc1`, the “activity change, negative = inhibition” value is -9.72% (inactive).
As to `Nc1ccc2nc(-c3ccccc3)sc2c1`, the Potency is 2.19 µM (active).
Turning to `CC(=O)Oc1ccc(C(=O)Nc2ccccc2C(=O)Nc2cccc(C(=O)O)c2)cc1`, the “activity change, negative = inhibition” value was -11.8% (inactive).
Still for that read-out and setting: with `O=C(Nc1ccccc1C(=O)O)c1cc(S(=O)(=O)NCc2ccccc2)ccc1Cl` the figure was -17.5% (inactive); with `Oc1ccc(-c2nc3ccccc3s2)c(O)c1`, -6.99% (inactive).
On to `O=C(Nc1ccccc1C(=O)O)c1cc(S(=O)(=O)Nc2cccc(F)c2)ccc1Cl`, for which the “activity change, negative = inhibition” value is -17.3% (inactive).
As for `O=C(O)c1ccccc1NC(=O)c1ccccc1Nc1ccccc1`, the “activity change, negative = inhibition” value is -3.26% (inactive).
Regarding `O=C(Nc1ccccc1C(=O)O)c1cccc(NC(=O)c2ccccc2Br)c1`, the “activity change, negative = inhibition” value was -2.39% (inactive).
On the same count and under the same terms, the same measure for `CCCC(=O)Nc1nc2ccc(OCC)cc2s1`: -37.4% (inactive); for `Cc1ccccc1C(=O)Nc1cccc(C(=O)Nc2ccccc2C(=O)O)c1`: -7.54% (inactive).

The values above are taken from PubChem BioAssay AID602475 (National Center for Advancing Translational Sciences (NCATS), 2012).
